Drawing on PubChem BioAssay AID778 (Sanford-Burnham Center for Chemical Genomics, 2007), this text covers inhibition for 99 molecules.

One may read the inhibition as the relative decrease from the control value, in per cent.

Each structure is given as a SMILES string. Out of some 96,000 compounds screened, about 20,000 (21%) were called active. A selection follows. A number with no mark means an inactive call.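 How the source made its calls: active means CYP2C19 inhibition above a set limit at 5 µM in the primary screen (cut at about 50% in these data); inactive means the rest.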

The target of this assay is Cytochrome P450 2C19 (Homo sapiens) (UniProt P33261). The experiment in a line: blockers of cytochrome P450 2C19 activity – biochemical, luminescence, ADME assay, primary screen (AID 778).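 Further: plate controls were negative control wells for no effect and 2.5 mM tranylcypromine positive control for full effect.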 The conditions noted are these: CYP2C19 Supersomes, luciferin-H EGE luminescence, 30 min; at 5 µM; hits give high values.
Sequence of Cytochrome P450 2C19 (Homo sapiens) (P33261 whole entry, looked up): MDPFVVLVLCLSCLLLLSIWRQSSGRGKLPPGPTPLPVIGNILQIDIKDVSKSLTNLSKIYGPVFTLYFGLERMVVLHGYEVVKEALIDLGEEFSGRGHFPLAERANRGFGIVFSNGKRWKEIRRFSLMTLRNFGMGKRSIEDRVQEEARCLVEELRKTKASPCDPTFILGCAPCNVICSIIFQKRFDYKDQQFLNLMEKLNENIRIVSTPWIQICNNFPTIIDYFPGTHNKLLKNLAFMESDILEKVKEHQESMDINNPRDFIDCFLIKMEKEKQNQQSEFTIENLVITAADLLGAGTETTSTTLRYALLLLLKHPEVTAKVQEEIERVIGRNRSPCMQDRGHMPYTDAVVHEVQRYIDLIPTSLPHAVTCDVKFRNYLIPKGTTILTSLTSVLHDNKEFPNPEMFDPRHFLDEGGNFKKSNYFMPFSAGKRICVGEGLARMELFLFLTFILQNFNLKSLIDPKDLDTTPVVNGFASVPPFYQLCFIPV
As to `CC(=O)Oc1ccc(C(=O)Nc2nccs2)cc1`, the inhibition was 16.7%. Next, `O=c1cc(N2CCN(Cc3ccccc3)CC2)c(-c2ccccc2)n[nH]1`: 19%; `CCOC(=O)c1cc(-c2ccc(Cl)s2)nc2c1c(C)nn2C`: 17.2%; `COc1ccc(CCN2CNc3c(c(=O)n(C)c(=O)n3C)C2)cc1OC`: -22.1%. The result for `Cc1nn(C)cc1/C=C1\CCC/C(=C\c2cn(C)nc2C)C1=O` reads 16.5%; that for `O=C(CCCN1C(=O)CSc2ncccc21)N1CCN(c2cccc(C(F)(F)F)c2)CC1`, 34%; that for `COc1ccc(C(=S)Nc2ccccc2)cc1`, 65.2% (active). Consider `CCOc1cccc(-n2nnnc2-c2ccc(OC)cc2)c1`, for which the inhibition is 100% (active). Next, `Nc1nc(C23CC4CC(CC(C4)C2)C3)cs1`: 40.8%; `Nc1c(-c2ccc(F)cc2)cnc2ncnn12`: -14%; `Cc1ccccc1Nc1nnc(C)c(=O)[nH]1`: 0.4%. Next, `CC1=C(C(=O)Nc2ccccc2)C(c2ccco2)C(C#N)=C(SCC(N)=O)N1` (centres undefined): 2.2%; `CCN(CC)CCn1c2ccc(Cl)cc2c2nc(C)sc21`: 49.4%; `COc1ccc(CCNC(=O)c2ccc3c(c2)NC(=O)C(N2CCOCC2)S3)cc1OC` (centres undefined): 43.7%.

As to `CCOc1ccc(NS(=O)(=O)c2ccc(OCC(=O)NCCCOC)cc2)cc1`, the inhibition is 2.3%. As for `Cc1cc(C)cc(NC(=O)C2CCN(c3nc(C)cc(C)n3)CC2)c1`, the inhibition was -2.3%.

In the case of `O=C(NCc1cccs1)C1CCN(S(=O)(=O)c2ccc3c(c2)OCCO3)CC1`, the inhibition is 17.6%. As for `CN1/C(=c2/s/c(=C3/C(=O)N(c4ccccc4)NC3=Nc3ccccc3)n(C)c2=O)C(C)(C)c2ccccc21`, the inhibition is 38.5%. Next, `Cc1ccccc1NC(=O)c1cnn(-c2ccccc2)c1NC(=O)c1ccco1`: -2.6%; `Cc1ccc(C2NC(=S)NC3=C2N2CCC3CC2)cc1` (centres undefined): -8.9%; `COc1ccccc1N1CCN(C(=O)c2cn(-c3ccccc3)nc2-c2cccnc2)CC1`: 93.8% (active). The result for `O=C(Nc1ccc(Br)cc1)c1cccc(NC(=O)C2C3CC4OC(=O)C2C4C3)c1` (centres undefined) reads 24.6%; that for `Cn1c(=O)cc(OCCCC(=O)N2CCN(Cc3ccc4c(c3)OCO4)CC2)c2ccccc21`, 36.7%; that for `CCCC(=O)Nc1c(O)c2ccccc2[nH]c1=O`, -8.7%. Regarding `Cc1[nH]n(-c2cccc(Cl)c2)c(=O)c1/C=N/n1c(C)nc2ccccc2c1=O`, the inhibition was 20.6%.

With `CCOC(=O)c1cc2ccccc2nc1C`, the inhibition is 12.8%. The result for `COc1ccc2nc(NC3=NCN(CC4CCCO4)CN3)nc(C)c2c1` (centres undefined) reads 2%; that for `Cc1cc(C)c2c(-n3cccc3)c(NC(=O)OCc3ccccc3)sc2n1`, 4.8%; that for `Cc1cccn2c(=O)c3cc(C#N)c(=O)n(CCCN4CCOCC4)c3nc12`, 61.4% (active). Regarding `Cc1cccc(OCc2nnc(SCn3nnc4ccccc4c3=O)o2)c1`, the inhibition is 31.6%. On to `CC(=O)N1C(=O)C2(Nc3ccccc3N2)c2ccccc21`, for which the inhibition was -7.6%. Turning to `Cc1ccccc1CSCC(=O)NC(=O)NC(C)(C)C`, the inhibition was 56% (active).

For the molecule `COc1ccccc1N1CCN(C(=O)c2ccc(S(=O)(=O)N3CCCCC3)cc2)CC1`, the inhibition is 28.3%. For `Cc1nn(C(=O)c2ccoc2C)c(N)c1-c1ccccc1`, the inhibition is 29.7%. The result for `O=C(CCCN1C(=O)c2ccccc2C1=O)Oc1ccc(Cl)cc1` reads 14.2%; that for `CCCCn1c(=S)[nH]c2cc(S(=O)(=O)N3CCCCC3)ccc21`, 25.4%. With `COCCN1Cc2cccc(C(=O)Nc3ccccc3OC)c2C1=O`, the inhibition was 34.9%. As for `CCOC(=O)N1CCN(C(=O)c2ccc3c(c2)N(Cc2ccc(C)cc2)CCS3)CC1`, the inhibition was 30%. Take `COCCCn1c2nc3ccccc3nc2c2c(=O)n(Cc3ccc(Cl)cc3)c(C)nc21`: the inhibition is 59.8% (active). As to `CC(=O)N1CCN(c2cccc(C)c2C)CC1`, the inhibition is -2.5%. Next, `COCc1nc2ccccc2n1Cc1ccccc1Br`: 55.6% (active). Next, `COc1ccc(S(=O)(=O)N2CCCC2)c(C)c1C`: 72.2% (active); `CC(=O)NS(=O)(=O)c1ccc(NC(=S)NC(=O)C(C)(C)C)cc1`: -2.4%. The result for `O=C1c2ccccc2NC(c2ccc(-c3cccc(Cl)c3)o2)N1O` (centres undefined) reads 22.2%; that for `O=C(NNS(=O)(=O)c1ccc(Cl)cc1)C1CCN(Cc2ccccc2)CC1`, 6%; that for `CCOC(=O)c1ccc(NC(=O)CSc2nnc(COc3ccccc3OC)n2C)cc1`, 38.9%.

Regarding `CCOC(=O)N1CCC(NC(=O)CN2C(=O)COc3ccc(C(C)(C)C)cc32)CC1`, the inhibition was 10.8%. Turning to `CCOC(=O)N1CCN(Cc2nc(N)nc(Nc3ccc(C)cc3)n2)CC1`, the inhibition is 36.2%. The result for `COc1ccc(C(F)(F)F)cc1N/C=C\c1nnnn1-c1ccc(C)cc1` reads 40.8%; that for `Cc1ccc(C(=O)NCCNS(=O)(=O)c2ccccc2)cc1`, 81.4% (active). Regarding `Cc1ccc(C(=O)NNC(=O)OC(C)(C)C)c(Cl)c1`, the inhibition is 14.6%. On to `Cc1ccc(NC(=S)NCCN2CCOCC2)cc1`, for which the inhibition was 23%. For the molecule `Cc1cc([N+](=O)[O-])c(N2CCC[C@@H]2C(=O)O)c([N+](=O)[O-])c1`, the inhibition is -5.1%.

`O=CN1CCN(C2CC(=O)N(c3ccc4c(c3)OCO4)C2=O)CC1` (centres undefined): the inhibition was -12%.

With `O=C(c1ccc2c(c1)OCO2)N1CCNc2ccccc2C1`, the inhibition was 16.6%. With `O=C(CCS(=O)(=O)c1cccc2nonc12)NCCc1ccccc1Cl`, the inhibition is 75% (active).

As for `Cc1nnc(SCC(=O)N2CCc3ccccc3C2)s1`, the inhibition was 42.5%. As for `O=C(Nc1cc(C(F)(F)F)ccc1Cl)c1cc2nc3c(c(C(F)(F)F)n2n1)CCCC3`, the inhibition was 7.6%.

With `CCOc1cc(CNCCN(C)C)c(Cl)cc1OCC(=O)NCCc1ccccc1`, the inhibition was -1.1%. With `Cc1ccc(Cn2nnc3c(=O)n(CC(=O)N4CCCCC4)cnc32)cc1`, the inhibition was 34%.

`O=C(O)CN(Cc1ccco1)S(=O)(=O)c1ccccc1`: the inhibition is -12.5%.

On to `CCCc1nc(N2CCN(C)CC2)c2sc(=S)n(-c3ccccc3)c2n1`, for which the inhibition is 4.4%. `O=[N+]([O-])c1ccccc1NCc1ccc(Cl)cc1`: the inhibition is 21%. `O=[N+]([O-])c1cccc(-c2nnc3c4ccccc4c4ccccc4n23)c1`: the inhibition was 5%. The result for `O=c1c2ccccc2nc(CSc2nnnn2-c2ccccc2)n1-c1ccccc1` reads -5.9%; that for `CCOc1ccccc1NC(=O)C12CC3CC(C1)CC(c1ccc(C)cc1)(C3)C2`, 51.9% (active); that for `CCCCSc1nc2c(c(=O)n1CC)SC(C)C2` (centres undefined), 42%.

Take `C=CCn1c(N)c(S(=O)(=O)c2cccs2)c2nc3ccccc3nc21`: the inhibition was 80.5% (active).

Consider `COc1ccccc1NC(=O)C1=C(C)NC2=C(C(=O)CCC2)C1c1ccc(C)o1` (centres undefined), for which the inhibition was 41.9%. The result for `Cc1ccc(CN2C(=O)CCC2C(=O)NCCCN2CCCCC2C)cc1` (centres undefined) reads 8.1%; that for `CNC(=O)n1ccc(C(=O)N2CCCCC2)n1`, -16.6%; that for `Brc1ccc(/C=N/N2CCN(C3c4ccccc4-c4ccccc43)CC2)s1`, 11.5%.

With `C=C(C)Cn1c(N2CCCC2)nc2c1c(=O)[nH]c(=O)n2C`, the inhibition was -8.1%. Next, `CC(C)C(C)NC(=O)COc1ncnc2ccccc12` (centres undefined): 34.6%; `CC(=O)N1CCN(c2ccc(NCc3ccc(C(C)C)cc3)cc2)CC1`: 50.5% (active); `CCOCCOCCC(C(=O)O)P(=O)(c1ccccc1)c1ccccc1` (centres undefined): -2.4%.

For `COCCNC(=O)C(c1ccc(C)o1)N(Cc1ccccc1)C(=O)Cn1nnc2ccccc21` (centres undefined), the inhibition was 29.3%. The result for `CCOC(=O)N1CCN(C(=O)c2nn(-c3ccc(C)cc3)c(=O)c3c2c2ccccc2n3C)CC1` reads -2.9%; that for `CCCN1CCN(C(=O)Cn2ncc3ccccc32)CC1`, 12.6%; that for `Cc1ccc(C(=O)N2CCCCCC2)cc1Br`, 26.6%. The result for `CCOC(=O)c1cc(NC(=O)c2cccnc2)cc(C(=O)OCC)c1` reads 22.9%; that for `CCOC(=O)C1=C(C)NC(C)=C(C(=O)OCC)C1C1=COCCO1`, 88.8% (active). With `COc1ccccc1Oc1ccc(S(=O)(=O)Nc2cccnc2)cc1`, the inhibition is 87.6% (active). For the molecule `NC(=O)Cn1c(=O)oc2ccccc21`, the inhibition is -6.4%. The result for `Cc1cc(C)cc(NC(=O)c2cccc(NC(=O)C3C4CC5OC(=O)C3C5C4)c2)c1` (centres undefined) reads 3%; that for `O=C(Cc1nn[nH]n1)NCCC1=CCCCC1`, -1.9%; that for `C=CCn1c(CC(=O)Nc2cccc(OC)c2)nnc1SCC(=O)NC1CCCCC1`, -6%. For `CCCc1nc2ccccc2c(C(=O)OCc2nnc(-c3cc(OC)c(OC)c(OC)c3)o2)c1CC`, the inhibition is 69.1% (active). Turning to `CSc1sc(C)cc1C1C(C#N)=C(N)N(c2cccnc2)C2=C1C(=O)CCC2` (centres undefined), the inhibition is 29.4%. Next, `Cc1cc(C)c(C#N)c(SCc2ccccc2C(=O)O)n1`: -6%; `COCCOC(=O)C1=C(C)NC(=O)CC1c1cc2c(cc1Br)OCO2` (centres undefined): 83.7% (active).

As to `CCN(CC)c1ccc(NC(=O)c2ccc(Cl)nc2)cc1`, the inhibition is 7.7%. Regarding `COc1ccc(S(=O)(=O)Nc2ccc3c(c2)OCO3)cc1Cl`, the inhibition is 100% (active). The result for `COC(=O)Nc1ccc(S(=O)(=O)N2CCN(CCN3C(=O)C4C5C=CC(C5)C4C3=O)CC2)cc1` (centres undefined) reads 5.6%; that for `C/C(=N\NS(=O)(=O)c1cccc([N+](=O)[O-])c1)c1cc2ccccc2o1`, 8.6%. Turning to `CCOC(=O)Cc1csc(NC(=O)CN(C)S(=O)(=O)c2ccc3c(c2)CCC(=O)N3)n1`, the inhibition is -17.1%. As to `CC(=O)Nc1cccc(NC(=O)c2c(-c3ccccc3)noc2C)c1`, the inhibition was 67.3% (active). The result for `CCOC(=O)c1ccc(N2C(=O)CC(N(C)Cc3ccccc3)C2=O)cc1` (centres undefined) reads -4%; that for `CCOC(=O)CNC(=O)c1nn(-c2cccc(OC)c2)c(=O)c2ccccc12`, 5.3%.
